Jurkat NFkB inh: inhibitors of the PMA/ionomycin-induced NF-kB reporter in Jurkat cells | PMA/ionomycin-induced NF-kB luciferase reporter, luminescence | inhibition, % at 4 µM | 330,000 tested, 0.53% active | AID 435003; in the data active means inhibition above about 50%
697 NFkB inh: inhibitors of the PMA/ionomycin-induced NF-kB reporter in 697 B cells. 330,000 tested, 0.33% active. inhibition, % at 4 µM. AID 435022. 697 B-cell NF-kB luciferase reporter, 16 h; in the data active means inhibition above about 35%
NR2F2 inh: NR2F2 (human) inhibition, primary screen; P24468; HEK293T NGFI-A luciferase reporter, luminescence; inhibition, % at 8.6 µM; 370,000 tested, 0.7% active;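 active means inhibition above a per-plate cutoff, mean inhibition of test wells between control levels plus 3 SD, cut at about 38% in these data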;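 further: cells cotransfected with COUP-TFII expression vector driving the NGFI-A reporter; 0% = median of COUP-TF2 test wells and 100% = reporter-only cells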
Target sequence (P24468 whole entry, looked up): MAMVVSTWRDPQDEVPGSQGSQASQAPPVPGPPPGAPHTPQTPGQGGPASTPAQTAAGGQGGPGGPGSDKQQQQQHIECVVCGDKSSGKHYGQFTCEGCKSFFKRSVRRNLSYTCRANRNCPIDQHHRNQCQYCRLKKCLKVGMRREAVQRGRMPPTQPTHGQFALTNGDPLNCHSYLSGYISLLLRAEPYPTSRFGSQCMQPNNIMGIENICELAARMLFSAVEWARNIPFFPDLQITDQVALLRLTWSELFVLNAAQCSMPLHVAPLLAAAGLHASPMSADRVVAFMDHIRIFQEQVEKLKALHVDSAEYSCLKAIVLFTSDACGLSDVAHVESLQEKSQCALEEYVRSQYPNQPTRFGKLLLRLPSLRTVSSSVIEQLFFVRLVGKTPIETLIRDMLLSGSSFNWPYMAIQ
Gli-Sufu antag: antagonists of Gli-Sufu signaling. Sufu-KO-LIGHT fibroblasts, Gli luciferase reporter luminescence. inhibition, % at 5 µM. 340,000 tested, 0.74% active;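 active means inhibition above about 55%, limit read from the data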;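 further: 0% = DMSO-treated cells and 100% = wells with medium but no cells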
Cardio protect: modulators protecting cardiomyocytes from myocardial damage | H9c2 cardiomyocytes, H2O2 injury protection, ATPLite, 2 h | protection from H2O2 cell death, % at 20 µM | 360,000 tested, 0.63% active | AID 588492;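 active means compounds giving at least 50% protection of heart cells from peroxide-induced death in the single-dose screen, raw or plate-pattern-corrected value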;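 further: 0% = DMSO wells with peroxide and 100% = DMSO wells without peroxide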
TAG inh: reduces triacylglycerol accumulation in H9c2 cells | Nile Red lipid (TAG) fluorescence; cells loaded with 200 µM oleic acid | inhibition, % at 12.5 µM | 230,000 tested, 0.66% active;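 active means pattern-corrected inhibition of lipid staining of at least 50% with the nuclear-stain viability signal not falling by more than 50%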;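 further: 0% = DMSO wells and 100% = triacsin C control wells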
Gli-Sufu confirm: Gli-SUFU antagonism confirmation, single concentration | inhibition, % at 5 µM | Sufu-KO-LIGHT cells, Gli luciferase reporter, luminescence | shares compounds with Gli-Sufu antag | 2,500 tested, 40% active;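 active means mean inhibition at 5 µM reaching about 45%, limit read from the data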;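 further: plate controls were DMSO-treated cells for no effect and wells lacking cells for full effect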
SufuKO cytotox: cytotoxicity counter-screen for Gli-SUFU antagonists. shares compounds with Gli-Sufu antag. Sufu-KO-LIGHT cells cytotoxicity, ATP luminescence. cytotoxicity, % at 5 µM. 2,500 tested, 32% active. AID 651994;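 active means mean cytotoxicity at 5 µM above about 25%, limit read from the data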;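 further: cells exposed to compound overnight for roughly 16 to 18 hours; plate controls were DMSO wells with cells for no effect and medium without cells for full effect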
Wnt3a cs: inhibits Wnt3a reporter, counter-screen for Gli-SUFU antagonists. shares compounds with Gli-Sufu antag. Wnt-LIGHT cells, Wnt3a-driven luciferase reporter, luminescence. inhibition, % at 6.25 µM. 2,500 tested, 20% active. AID 651995;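 active means mean inhibition above about 25%, limit read from the data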
* = called active by the depositor. Rows were chosen to be rich in hits. Some 2.6% of all compounds tested hit in one or more screens of this group.

What do the screens show for `COCCCN1C(=O)[C@H](CC(=O)NCc2cccc3ccccc23)[C@]2(C(=O)OC)CCCCC=C12`?
NR2F2 inh: 3

How did COc1ccc(Nc2c3ccccc3nc3ccccc23)cc1 do in these assays?
Jurkat NFkB inh: 15; 697 NFkB inh: -90; NR2F2 inh: 11; Gli-Sufu antag: 55; Cardio protect: -14; Gli-Sufu confirm: 56*; SufuKO cytotox: 31*; Wnt3a cs: -38

How did COC(=O)[C@@H](c1ccccc1)N(C)S(=O)(=O)c1cccc(S(=O)(=O)N(C)[C@@H](C(=O)OC)c2ccccc2)c1 do in these assays?
Jurkat NFkB inh: 28; 697 NFkB inh: -16; NR2F2 inh: 8; Gli-Sufu antag: 57*; Cardio protect: 0; TAG inh: 21; Gli-Sufu confirm: 33; SufuKO cytotox: 33*; Wnt3a cs: 22

Results for COc1ccc(NC(=O)CSc2nnc(-c3cccs3)o2)cc1Cl ?
NR2F2 inh: -8

How did COc1ccccc1C(=O)Nc1ccc2oc(-c3ccc(F)cc3)nc2c1 do in these assays?
Jurkat NFkB inh: -33; 697 NFkB inh: -45; NR2F2 inh: 2; Gli-Sufu antag: 95*; Cardio protect: 5; Gli-Sufu confirm: -12; SufuKO cytotox: 16; Wnt3a cs: -71

Results for CON(c1nc(Cl)nc(N(C)C)n1)S(=O)(=O)c1ccccc1Cl ?
Jurkat NFkB inh: 25; 697 NFkB inh: 18; NR2F2 inh: 9; Gli-Sufu antag: 88*; Cardio protect: 1; TAG inh: -12; Gli-Sufu confirm: 27; SufuKO cytotox: 5; Wnt3a cs: -9

Results for CCC(C)(C)n1nnnc1C(c1cc2ccc(OC)cc2[nH]c1=O)N1CCc2ccccc21 (stereo not drawn) ?
Jurkat NFkB inh: -21; 697 NFkB inh: -30; NR2F2 inh: -26; Gli-Sufu antag: 56*; Cardio protect: 1; Gli-Sufu confirm: 27; SufuKO cytotox: 11; Wnt3a cs: -3

Results for CCOC(=O)C1CCCN(C(=O)CCn2nc(-c3ccccc3)ccc2=O)C1 (stereo not drawn) ?
Jurkat NFkB inh: -4; 697 NFkB inh: -3; NR2F2 inh: -3; Gli-Sufu antag: 56*; Cardio protect: 3; Gli-Sufu confirm: 26; SufuKO cytotox: 15; Wnt3a cs: -7

What do the screens show for `O=C(CSc1ccc2nnc(-c3cccnc3)n2n1)NCc1ccco1`?
Jurkat NFkB inh: 2; 697 NFkB inh: 0; NR2F2 inh: 4; Gli-Sufu antag: 82*; Cardio protect: 9; TAG inh: -2; Gli-Sufu confirm: 13; SufuKO cytotox: 17; Wnt3a cs: -10

Results for O=C(N/N=C/c1cccnc1)c1cc(-c2ccc(Cl)cc2)nc2ccccc12 ?
Jurkat NFkB inh: 4; 697 NFkB inh: -7; NR2F2 inh: 2; Gli-Sufu antag: 3; Cardio protect: 37; TAG inh: 13

Results for Cn1c(=O)cc(SCC(=O)NCc2ccc(F)cc2)c2ccccc21 ?
Jurkat NFkB inh: 25; 697 NFkB inh: -4; NR2F2 inh: 1; Gli-Sufu antag: -1; Cardio protect: 9; TAG inh: -3

Results for COc1ccc(N2CCN(CCCNC(=O)CCc3ccc(F)cc3)CC2)cc1 ?
NR2F2 inh: -22

Results for C=CCN1[C@H](CC(C)C)COc2cc(N3CCCC3)ccc2S1(=O)=O ?
NR2F2 inh: 1

How did COc1ccccc1/C=C/C(=O)NCC(=O)N/N=C/c1ccccc1 do in these assays?
Jurkat NFkB inh: -10; 697 NFkB inh: -6; NR2F2 inh: 17; Gli-Sufu antag: -5; Cardio protect: -7

Results for O=C(c1cc2sccc2n1Cc1ccccc1)N1CCN(c2nc3ccccc3s2)CC1 ?
Jurkat NFkB inh: 32; 697 NFkB inh: -12; NR2F2 inh: 27; Gli-Sufu antag: 58*; Cardio protect: -16; TAG inh: -31; Gli-Sufu confirm: 68*; SufuKO cytotox: 33*; Wnt3a cs: -18

Results for CCc1cc2c(nc1CC)CCCN2S(=O)(=O)c1ccc(C(F)(F)F)cc1 ?
NR2F2 inh: 13

How did Cc1ccc2c(c1)N(Cc1cccc(Cl)c1)C(=O)c1cccnc1O2 do in these assays?
Jurkat NFkB inh: -15; 697 NFkB inh: -26; NR2F2 inh: 9; Gli-Sufu antag: 1; Cardio protect: 24

How did C=CCn1c(Cc2cccs2)nnc1SCC(=O)Nc1ccc(C)cc1 do in these assays?
NR2F2 inh: -12

Results for O=C(c1ccc(F)cc1)c1ccc(N2CCCCC2)cc1 ?
Jurkat NFkB inh: -84; 697 NFkB inh: -91; NR2F2 inh: -11; Gli-Sufu antag: -64; Cardio protect: -7

How did Clc1cc(Cl)cc(CNC2CCC23CCCCC3)c1 (stereo not drawn) do in these assays?
NR2F2 inh: -1

Results for O=C(Nc1ccc(S(=O)(=O)N2CCOCC2)cc1)c1ccc(S(=O)(=O)N2CCOCC2)cc1 ?
Jurkat NFkB inh: 0; 697 NFkB inh: 2; NR2F2 inh: -9; Gli-Sufu antag: 7; Cardio protect: -7

Results for Cc1ccc(-c2cc(-c3nnc(SCC(=O)N4c5ccccc5Sc5ccccc54)n3N)[nH]n2)cc1 ?
NR2F2 inh: 13

Results for N#CCCN(C(=O)CSc1nc2ccccc2c(=O)[nH]1)c1ccc(F)cc1 ?
Jurkat NFkB inh: 1; 697 NFkB inh: 12; NR2F2 inh: -15; Gli-Sufu antag: 6; Cardio protect: 48; TAG inh: 11

Results for O=C(Nc1ccc(F)c(Cl)c1)c1ccccc1 ?
Jurkat NFkB inh: -70; 697 NFkB inh: -47; NR2F2 inh: -15; Gli-Sufu antag: -79; Cardio protect: -8; TAG inh: -16
